High-throughput results (PubChem BioAssay)
The sample as a whole holds a higher share of hits than the screen did.
Pf Dd2 growth: Plasmodium falciparum Dd2 growth inhibition; Potency, µM (doses to about 28.9 µM), hits mostly inhibitors; P. falciparum Dd2 growth, SYBR Green, 72 h; hit rate 4.3% among 120,000; active = well fitted inhibition curve with a large enough effect; also: nearly all actives have a fitted effect of over 65% in size
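Infected erythrocytes (Dd2, 0.3% parasitemia, 2.5% hematocrit final) are added to compound in RPMI-1640/Albumax II medium, grown 72 h at 37C in low oxygen, then lysed with saponin/Triton-X containing SYBR Green and read by fluorescence.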
Numbers stand for hits; - = inactive; [ ] = dose if it differs, or a comment.

SMILES | Pf Dd2 growth
CC(C)Oc1cccc2c1c(NC(=O)c1ccn(C)n1)nn2Cc1ccccc1 | 8.9µM
COCCn1nc2n(c1=O)CCN(Cc1ccc3[nH]ccc3c1)CC2 | -
Cc1ccn2c(NC(=O)c3cccc(Cl)c3)c(-c3ccccc3)nc2c1 | -
CCc1nc2c(c(-c3ccc(Cl)cc3)n1)CN(C(=O)C1CCCC1)CC2 | -
O=C(Nc1cccc(Br)c1)N1CCC2(CC1)SCC(=O)N2Cc1ccco1 | -
COc1ccc(C(=O)NC(C(=O)NC2CC2)C2CCN(C(C)=O)CC2)cc1 (stereo not drawn) | -
Cc1cc2c(n1-c1ccc(C(=O)NCCc3ccccc3)cc1)CCC(C)C2 (stereo not drawn) | -
NCCn1cc(C(=O)NC2CCCN(c3cnccn3)C2)nn1 (stereo not drawn) | -
CCc1nc2c(c(-c3ccc(Cl)cc3)n1)CN([S+](C)(=O)[O-])CC2 | -
CC(C)CN1C(=O)c2cccn2CC1CNC(=O)c1ccc(F)cc1 (stereo not drawn) | -
O=C(Nc1ccccc1)Nc1cccc(-c2nnc3n2CCCC3)c1 | -
CN(C)Cc1cc(CC2(NC3CCC3)COC2)no1 | -
Cc1cnccc1CN(C)Cc1ccc2c(C)cc(=O)oc2c1 | -
O=C(Nc1sc2c(c1C(=O)N1CCCCC1)CCCC2)c1ccccc1Cl | -
CC(=O)N1CCc2c(sc3c2c(=O)n(-c2ccccc2)c(=O)n3CC(=O)Nc2cc(C)cc(C)c2)C1 | -
CC1CCCCN1Cc1c(O)ccc2c(=O)c(-c3ccccc3Cl)c(C(F)(F)F)oc12 (stereo not drawn) | 8.9µM
COc1cc(NC(=O)Cn2cc(S(=O)(=O)c3ccccc3)c(=O)c3ccccc32)cc(OC)c1 | -
COc1cccc(NC(=O)Cn2c(=O)n(Cc3ccc(C(=O)NCc4ccc(C)cc4)cc3)c(=O)c3ccccc32)c1 | -
COc1cc(CN2CCC3(CC2)Cc2ccccc2CNC3=O)cc(OC)c1 | -
CC(=O)Nc1ccccc1-c1nc2ccccc2n(CC(=O)Nc2cccc(C(F)(F)F)c2)c1=O | -
CCCNC(=O)NC[C@@H]1C=C(C)[C@H](Cc2nc3ccccc3[nH]2)C[C@H]1C(C)C | -
CC(C)(C)c1cc(C[C@H]2CNCC[C@H]2CC(=O)N2CCC(Cc3ccccc3)CC2)no1 | 7.9µM
CCCC(=O)N1CCc2cc(OC)c(OC)cc2C1COc1ccccc1OC (stereo not drawn) | 13µM
C[S+](=O)([O-])N1CCC2(CC1)C(=O)NN=C2C1CC1 | -
COCCN(Cc1cccs1)C(=O)CN1CC2CC(C1)[C@H]1CCCC(=O)N1C2 (stereo partly drawn) | -
SMILES | Pf Dd2 growth
Cc1cnc(C2CCC2)n1C1CCN(C(=O)C2(c3ccccc3)CC2)CC1 | 12.6µM
CCn1ncc(N2CCC(NC(=O)Cc3ccc(OC)cc3)CC2)cc1=O | -
CCN(CC)CCNC(=O)c1ccc2c(c1)N(Cc1ccccc1)C(=O)c1ccccc1S2=O (stereo not drawn) | -
CC1(CNC(=O)c2ccccc2Cl)CCOCC1 | -
CCN1c2cc(C(=O)NCc3cccc(OC)c3OC)ccc2C(=O)N2CCCCCC21 (stereo not drawn) | -
O=C(NC1CCN(c2cc(-c3ccc(Cl)cc3)[nH]n2)CC1)c1ccc2c(c1)OCO2 | -
CN1CCN(c2nc3c(c(=O)[nH]2)CCN(Cc2ccc(C#N)cc2)CC3)CC1 | -[5.79 µM]
COc1cccc(OC)c1-c1c(-c2ccccc2)ncn1CCCSC | 10µM
COc1cccc(NC(=O)N[C@H]2C[C@@H](C(=O)N[C@@H](CCCNC(=O)C=C(C)C)C(N)=O)N(C(=O)C=C(C)C)C2)c1 | -
COc1ccc(CN2CCCOC(CN3CCCCC3)C2)cc1C(=O)O (stereo not drawn) | -
CCCCN(C)CCCNC(=O)C1CCN(S(=O)(=O)CC)CC1 | -
O=C(Nc1ccc(Oc2ccccc2)cc1)O[C@@H]1CO[C@H]2[C@@H]1OC[C@@H]2NC(=S)Nc1cccc2ccccc12 | 13µM
COc1ccc(-c2cc([C@H]3CN4CC[C@H]3C[C@@H]4CNC(=O)c3ccc(N(C)C)cc3)n(C)n2)cc1 | -
COc1ccc(CN(C)C(=O)C2CNCCO2)c2cccnc12 (stereo not drawn) | -
COc1ccc(NC(=O)Cn2c(=O)n(-c3cccc(C)c3)c(=O)c3c2cc(C)n3C)cc1OC | -
OCc1n[nH]c2c1CN(Cc1cccc(OCC(O)CN3CCOCC3)c1)CC2 (stereo not drawn) | -
CCCCOc1ccc(C(=O)NCCc2sc(-c3ccc(OC)c(OC)c3)nc2C)cc1 | -
CCN1c2cc(C(=O)NCc3cccc(Cl)c3)ccc2C(=O)N2CCCCCC21 (stereo not drawn) | -
COC(=O)Cc1c(C)c2ccc3c(c2oc1=O)CN(Cc1ccc(Cl)cc1)CO3 | 7.1µM
O=C(c1cccs1)N1CCC(N2CC3CC(C2)[C@H]2CCCC(=O)N2C3)CC1 (stereo partly drawn) | -
CCc1ccc(Oc2c(C(F)(F)F)oc3c(CN4CCN(C)CC4)c(O)ccc3c2=O)cc1 | 0.28µM
Cc1cc(OCC(=O)c2ccc3c(c2)N(CC(=O)NCC2CCCO2)C(=O)CO3)ccc1C(C)C (stereo not drawn) | -
C#CCNC(=O)C1CCc2nnc(CNC(=O)Nc3cccnc3)n21 (stereo not drawn) | -
COCCc1nncn1C1CCN(C(=O)c2cc(C)ccc2C)CC1 | -
CCn1ccc(C(=O)NCc2cccnc2N(C)CCc2ccccn2)n1 | -
